Reference: PubChem BioAssay (NCATS)
Calls of active or inactive are those of the source. Entries that show only a call come without a potency. Calls come from the whole dose curve; as a rule, active = well fitted curve in the direction sought with a large enough effect; inconclusive = small, poorly fitted or top-dose-only effect, or another doubt; inactive = no such curve, though single readings can be large; an effect the other way counts as inactive or inconclusive.

Columns and labels:
[1] = Validation qHTS assay for inhibitors of Activation Induced Cytidine Deaminase (AID): UDG Counterscreen signal (AID 1347427); conditions: biochemical UDG counterscreen, fluorescence signal; series mostly up to 115 µM; note: potency is the fitted concentration of half-maximal effect
Summary of the method: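 Counterscreen read of UDG activity (2 U/mL, 4/3x) in the FRET deamination format with AID (1 uM, 4/3x), DJC20/DJC23 substrates (250 nM, 4x), 4 h at room temperature. NaOH stop, fluorescence at 560 ex/665 em.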

[2] = qHTS for inhibitors of adenylyl cyclases using a fission yeast platform: a pilot screen against the NCATS LOPAC library (AID 1347410); conditions: S. pombe CHP2027, fbp1-GFP fluorescence, 18 h, yeast expressing mammalian AC9 and human GNAS; series mostly up to 57.5 µM
Summary of the method: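 Read-out: fbp1-GFP fluorescence by laser scanning cytometry (488 nm laser), a gain of signal when AC/cAMP-PKA signalling is inhibited. Strain CHP2027 expressing AC9, GNAS and PDE4D2; compounds at up to 57 µM; 18 h, 30C.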

| Structure (SMILES) | Potency [1] | outcome [2] |
| --- | --- | --- |
| S=C(S)N1CCCC1 | inactive | – |
| CCCCCCCCCCCCCCC[C@H](O)[C@H](N)CO | inactive | inactive |
| O=[N+]([O-])c1cccc2c(Br)[nH]nc12 | inactive | – |
| O=C(O)C1=CC(=C(c2ccc(O)c(C(=O)O)c2)c2ccc(O)c(C(=O)O)c2)C=CC1=O | 89.1 µM (active) | inactive |
| Clc1nccc2c1ccc1ccccc12 | inactive | inactive |
| CN(C)S(=O)(=O)c1ccc2c(c1)/C(=C/c1cc3c([nH]1)CCCC3)C(=O)N2 | inactive | – |
| c1ccc(CN2CCC3(CCCc4ccccc43)CC2)cc1 | inactive | inactive |
| NCCNS(=O)(=O)c1cccc2c(Cl)cccc12 | inactive | inactive |
| CC1C(=O)N(C)C(=O)c2nc[nH]c21 (stereo not given) | inactive | inactive |
| O=c1[nH]c2ccccc2c2ccccc12 | inactive | inactive |
| Oc1ccc(Cn2cc[nH]c2=S)cc1 | inactive | inactive |
| COc1cc([C@@H]2c3cc4c(cc3[C@H](O)C3COC(=O)[C@@H]32)OCO4)cc(OC)c1OC (stereo not given in full) | inactive | inactive |
| CC(N)=O | inactive | inactive |
| CC(=O)NNC(=O)N1Cc2ccccc2Oc2ccc(Cl)cc21 | inactive | inactive |
| Nc1ncnc2c1nc(Sc1ccc(Cl)cc1)n2[C@H]1OC2COP(=O)(O)O[C@@H]2C1O (stereo not given in full) | inactive | inactive |
| NOCC(=O)O | inactive | inactive |
| Cn1c(=O)[nH]c2ncn(C)c2c1=O | inactive | inactive |
| Oc1cc2c(cc1O)C(c1ccccc1)CNCC2 (stereo not given) | inactive | inactive |
| O=c1onc2n1-c1cc(Br)ccc1OC2 | inactive | inactive |
